Values joined by “and” are separate entries in the source; they are usually repeats but may differ in a detail not shown here. Identical values can stand only once. Screen size: about 290,000 compounds; about 2,000 (0.69%) were called active. No stated cut-off is given here; in the data, active means activity change below about -30%; inactive means the rest, inconclusive results apart. What follows is part of a selection rich in actives, with near analogues and random picks from the rest. Some compounds were tested as several samples or in several runs, with calls that do not always agree.
Experiment: qHTS Assay for Inhibitors of Fructose-1,6-bisphosphate Aldolase from Giardia Lamblia: Coupling assay counterscreen
Settings: coupling enzyme system counterscreen, AmpLite Red fluorescence; at 58.2 µM (top of the series)
How it was run: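 First, compound is pin-transferred into glyceraldehyde-3-phosphate coupling-enzyme reagent at 57.5 uM final and held 10 min at RT. Next, substrate, coupling system and AmpLite Red are added. After 20 min RT, fluorescence (525/598 nm) is read.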
On the % scale 0 is the no-effect control and ±100 the full control effect.

| Structure (SMILES) | activity change, negative = inhibition |
| --- | --- |
| COc1ccc(S(=O)(=O)Nc2c(C)n(C)n(-c3ccccc3)c2=O)cc1 | 0.385% (inactive) |
| Cc1ccc(-c2c3c(=O)n(C)c(=O)n(C)c3cn2-n2cnnc2)cc1 | 1.01% (inactive) |
| Cc1cccc(OCCC(=O)Nc2ccccc2C(N)=O)c1 | -1.3% (inactive) |
| O=C1Nc2ccc([N+](=O)[O-])cc2C1=Nc1cccc(CO)c1 | -33% (active) |
| COc1ccc(OCC(=O)Nc2ccc(NC(=O)c3ccco3)c(C)c2)cc1 | -0.451% (inactive) |
| Cn1cccc1/C=N/NC(=O)CNc1cccc2ccccc12 | -1.22% (inactive) |
| CC(=O)Nc1ccc(N2C(=O)C3C4C=CC(CC4)C3C2=O)cc1 (centres undefined) | -0.366% (inactive) |
| c1coc(-c2nc3nc4ccccc4n3nc2-c2ccco2)c1 | -45.8% (active) |
| CCOc1ccc(NC(=O)CCC(=O)N/N=C/c2ccc([N+](=O)[O-])s2)cc1 | 0.71% (inactive) |
| COc1cccc(CN(C)C(=O)CC23CC4CC(CC(C4)C2)C3)c1OC | -1.24% (inactive) |
| C=C1CCN(Cc2ccc(OC)cc2)S(=O)(=O)c2ccccc21 | -9.95% (inactive) |
| Cc1c(S(=O)(=O)O)oc2c1C(=O)C(=O)c1c-2ccc2c1CCCC2(C)C | -38.9% (active) |
| CCCC(=O)N1CCC(CCC(=O)NC2CC2)CC1 | 0.0768% (inactive) |
| CCN1C(=O)c2cccc3c(S(=O)(=O)Nc4ccccc4O)ccc1c23 | -10.8% (inactive) |
| Cc1ccc(-c2c3c(=O)n(C)c(=O)n(C)c3cn2-c2ccccc2O)cc1 | -32% (active) |
| COc1ccc(N=C(C)c2sc3ccccc3c2O)cc1 | -5.39% (inactive) |
| O=C1c2ccccc2C(=O)N1c1cccc2ccccc12 | 2.72% (inactive) |
| CC(C)Cn1c(N)c(C(=O)NCc2cccs2)c2nc3ccccc3nc21 | -45.5% (active) |
| COc1ccc(C2Nc3ccccc3C(=O)N2c2ccc(F)cc2)cc1Cn1nnc2ccccc21 (centres undefined) | 2.84% (inactive) |
| CC(C)(C)OC(=O)NCCCCC1=CC2=CC(=O)C(C)(OC(=O)c3cccs3)C(=O)C2=CO1 (centres undefined) | 0.595% (inactive) |
| COc1ccc(CCC(C)N2CCc3ccccc3C2)cc1 (centres undefined) | -2.37% (inactive) |
| COc1ccc(S(=O)(=O)/N=C2\C=C(NS(=O)(=O)c3ccccc3)C(=O)c3ccccc32)cc1 | -39.6% (active) |
| CC(C)CNS(=O)(=O)c1ccc(CCC(=O)NCc2ccc(Cl)cc2)cc1 | 2.27% (inactive) |
| COc1ccc(CCNC(=O)CSCc2ccc(Br)cc2)cc1OC | -0.53% (inactive) |

| Structure (SMILES) | activity change, negative = inhibition |
| --- | --- |
| Cc1ccc(C(=O)NC2CCN(C(=O)Nc3ccc(F)cc3)CC2)cc1 | -0.456% (inactive) |
| Cc1ccc(C2C3=C(Nc4[nH]n(-c5ccccc5)c(=O)c42)c2ccccc2C3=O)cc1 (centres undefined) | -44% (active) |
| CC(C)(O/N=C(\C(=O)N[C@@H]1C(=O)N2C(C(=O)[O-])=C(C[n+]3ccccc3)CS[C@@H]12)c1csc(N)n1)C(=O)O | 1.97% (inactive) |
| COc1cc(NC(=O)c2ccccc2)c(OC)cc1NC(=O)Cc1ccccc1 | -0.254% (inactive) |
| O=C(COCc1cc(-c2ccc3c(c2)OCO3)on1)N1CCN(c2cccc(Cl)c2)CC1 | -0.674% (inactive) |
| O=C(Nc1ccc2nccnc2c1)c1ccco1 | -1.38% (inactive) |
| Cn1c(-c2ccco2)nc2cc3ccccc3cc21 | -10.1% (inactive) |
| COc1cccc(-c2cc(NCCc3c[nH]c4ccc(OC)cc34)ncn2)c1 | -31% (active) |
| NNC(=O)c1oc2nc(-c3ccccc3)cc(-c3ccco3)c2c1N | -5.04% (inactive) |
| CN1c2ccc([N+](=O)[O-])cc2C(C)(C)C12C=Cc1cc(C(=O)O)ccc1O2 (centres undefined) | 6.4% (inactive) |
| COC(=O)N1C(/C=C/C=C/c2ccc(OC)cc2)=Cc2ccccc2C1CC(C)=O (centres undefined) | -0.194% (inactive) |
| C=C(C(C)=O)C(O)c1cccs1 (centres undefined) | 2.11% (inactive) |
| C=C(C)CNC(=S)N/N=C/c1ccccc1OCC(=O)O | 7.3% (inactive) |
| COc1cccc([C@@H]2Oc3ccc(Br)cc3C(=O)[C@H]2OC(=O)NCc2ccc3c(c2)OCO3)c1 | 1.06% (inactive) |
| CN(CCc1ccccn1)C(=O)c1ccc(OC2CCN(CCc3ccccc3)CC2)cc1 | 6.37% (inactive) |
| CC1(OC(=O)CCc2ccccc2)C(=O)C=C2C=C(c3ccc(C#N)cc3)N(CCc3ccccn3)C=C2C1=O (centres undefined) | -28.3% (inactive) and -0.189% (inactive) |
| O=C(CN1CCOCC1)N/N=C/c1ccc(-c2ccc(Br)cc2)o1 | -3.01% (inactive) |
| NS(=O)(=O)c1cccc(NC(=O)CC23CC4CC(CC(Br)(C4)C2)C3)c1 | -0.295% (inactive) |
| CC(=O)OCC(NC(=O)C(Cc1ccccc1)NC(=O)OC(C)(C)C)C1OC(n2ccc(=O)[nH]c2=O)C(OC(C)=O)C1OC(C)=O (centres undefined) | 0.391% (inactive) |
| CC(C(=O)NCCc1ccc(S(N)(=O)=O)cc1)N1C(=O)CC(C)(C)Sc2ccccc21 (centres undefined) | 5.69% (inactive) |
| COC(=O)CCCC1=CC2=CC(=O)C(C)(OC(=O)c3cccs3)C(=O)C2=CN1c1cccc(C#N)c1 (centres undefined) | -7% (inactive) and -4.26% (inactive) |
| COc1ccc(-c2ccc(C3C4C=CCCC4(C)C(=O)N3Cc3ccccc3)c(F)c2)cc1OC (centres undefined) | 2.19% (inactive) |
| CCOC(=O)c1c(C)[nH]c(C)c1S(=O)(=O)N(C)CC(=O)Nc1ccccc1C | 0.829% (inactive) |
| COc1ccc(OC)c(C(c2nnnn2C(C)(C)C)N2CCc3ccccc3C2)c1 (centres undefined) | -0.0178% (inactive) |

| Structure (SMILES) | activity change, negative = inhibition |
| --- | --- |
| Cc1cccc2[nH]c(CN(C)C(=O)C3CCC(=O)N(CCc4ccccc4)C3)nc12 (centres undefined) | 2.15% (inactive) |
| COC(=O)CCCC1=CC2=CC(=O)C(C)(OC(=O)c3cccs3)C(=O)C2=CN1CC(C)C (centres undefined) | -16.4% (inactive) and -34.8% (active) |
| CC(C)(c1ccccc1)c1ccc(OCCN2CCCC2)cc1 | 1.45% (inactive) |
| CCCCC1=CC2=CC(=O)C(C)(OC(=O)CC)C(=O)C2=CN1CCCOC(C)C (centres undefined) | -25% (inactive) and -18.1% (inactive) |
| O=C1CN(Cc2ccccc2)S(=O)(=O)c2ccccc21 | 13.2% (inactive) |
| COc1cccc(CC2(CO)CCCN(CC3=Cc4cc(OC)ccc4OC3)C2)c1 (centres undefined) | -1.06% (inactive) |
| Cc1cccc(C)c1NC(=O)CN1C(=O)C(C)Oc2ccccc21 (centres undefined) | 0.123% (inactive) |
| Cc1c(C)c2ccc(OCC(=O)N3CCN(c4cccc(Cl)c4)CC3)cc2oc1=O | 1.47% (inactive) |
| O=S(=O)(Nc1ccc2nc(-c3ccco3)[nH]c2c1)c1ccccc1 | -35.1% (active) |
| CNS(=O)(=O)c1ccc(NC(=O)Nc2ccc3c(c2)OCO3)cc1 | -1.22% (inactive) |
| CCC(=O)Nc1ccc2nn(-c3ccc(F)cc3)nc2c1 | 0.799% (inactive) |
| CC(C)(C)NC(=O)COc1ccc(CNc2ccc3[nH]c(=O)[nH]c3c2)cc1 | -49.7% (active) |
| COc1ccc(-c2c3c(=O)n(C)c(=O)n(C)c3cn2NC(C)=O)cc1 | -2.71% (inactive) |
| CCN(CC)c1ccc(C(=O)Nn2c(C)nc3ccccc3c2=O)cc1 | 2.59% (inactive) |
| COc1ccc(C(=O)NC2=NCCS2)c(OC)c1 | 0.219% (inactive) |
| Cc1ccc(OCC(=O)NCCCNC(=O)c2cccnc2)cc1C | -0.615% (inactive) |
| COc1ccc(C2=Nn3c(nnc3-c3ccccc3O)SC2)cc1 | -2.11% (inactive) |
| CN1C(=O)c2cccc3c(N)ccc(c23)C1=O | 0.398% (inactive) |
| CC(=O)Nn1cc2c(=O)n(C)c(=O)n(C)c2c1 | -0.0563% (inactive) |
| COc1ccc(C2/C=C\CN(Cc3ccco3)C(C)C(=O)N2Cc2ccc(F)cc2)cc1 (centres undefined) | -1.36% (inactive) |
| COc1ccc(Cl)cc1NC(=O)COC(=O)C(CC(C)C)N1C(=O)C2CC=CCC2C1=O (centres undefined) | -0.682% (inactive) |
| Cc1cc(C(F)F)n2nc(C(=O)Nc3ccc(S(=O)(=O)NC45CC6CC(CC(C6)C4)C5)cc3)nc2n1 | 0.756% (inactive) |
| COCCN1C=C2C(=O)C(C)(OC(=O)C3CCCC3)C(=O)C=C2C=C1c1ccsc1 (centres undefined) | -33.6% (active) and -32.5% (active) |
| Cn1c(CCN2CCCC2)nc2cc(NS(=O)(=O)c3ccccc3)ccc21 | -1.06% (inactive) |

| Structure (SMILES) | activity change, negative = inhibition |
| --- | --- |
| Cc1cccc(/C=N/NC(=O)CNc2cccc3ccccc23)n1 | -46.7% (active) |
| COc1ccccc1C1C(C(N)=O)=C(C)Nc2nc(CCCO)nn21 (centres undefined) | 1.82% (inactive) |
| Cc1cc(C)c(C#N)c(N2CCC(C(N)=O)CC2)n1 | 0.379% (inactive) |
| Cc1cc(C)c([N+](=O)[O-])cc1-c1ccc(/C=N/NC(=O)c2nonc2N)o1 | 2.52% (inactive) |
| N#Cc1c(N2CCCCC2)nc(N)c2c(N)nc(SCC(=O)O)cc12 | -31.7% (active) |
| Cc1cccc(OC(C)C(=O)N2CCc3ccccc3C2)c1 (centres undefined) | 3.66% (inactive) |
| O=c1c(O)c(Br)ccc2c(Br)c(O)c(O)c(O)c12 | -45.3% (active) |
| COCCCNc1nc2ccccc2nc1NS(=O)(=O)c1ccc(F)cc1 | 3.51% (inactive) |
| C=C[C@](C)(O)CCC1C(=C)CCC2[C@@](C)(CO)CCC[C@@]12C (some centres undefined) | 1.09% (inactive) |
| O=C1C(c2ccccn2)=[N+]([O-])c2ccccc21 | -40.5% (active) |
| CS(=O)(=O)c1sc2nc(-c3ccccc3)cc(-c3ccccc3)c2c1N | 1.12% (inactive) |
| CCOc1ccc(CCNC(=O)Nc2ccccc2)cc1OCC | 1.61% (inactive) |
| CC(=O)c1c(-c2ccccc2)c2ccccc2[nH]c1=O | 7.44% (inactive) |
| COc1ccc2cc(S(=O)(=O)Nc3ccccn3)ccc2c1 | 0.329% (inactive) |
| C[n+]1ccc(/C=C/c2c[nH]c3ccccc23)cc1 | -48.5% (active) |
| Cc1nn(C)cc1/C=C1\CCC/C(=C\c2cn(C)nc2C)C1=O | -3.28% (inactive) |
| CCOC(=O)C1(CCOc2ccccc2)CCN(Cc2cc(OC)c(O)cc2Cl)CC1 | -3.97% (inactive) |
| c1ccc2cc3c(NCCN4CCOCC4)ccnc3cc2c1 | -52.2% (active) |
| Cc1nn(-c2ccccc2)c(Cl)c1/C=C/C(=O)c1ccc(O)cc1 | 6.85% (inactive) |
| COC(=O)CCCC1=CC2=CC(=O)C(C)(OC(=O)c3cccs3)C(=O)C2=CN1CC1CC1 (centres undefined) | -36.8% (active) and -32.4% (active) |
| O=C(/C=C/c1ccc(N2CCOCC2)cc1)c1ccccc1 | -2.68% (inactive) |
| O=C(O)CCC(=O)NCc1ccc(C(=O)O)cc1 | 3.84% (inactive) |

Reference: PubChem BioAssay AID2472 (National Center for Advancing Translational Sciences (NCATS), 2010)
